# HT1080NT lethal = qHTS for induction of synthetic lethality in tumor cells producing 2HG: qHTS for the HT-1080-NT fibrosarcoma cell line. HT-1080-NT fibrosarcoma viability, CellTiter-Glo ATP luminescence, 48 h. Potency, µM (series often up to 46.1 µM), for inactives: at the highest dose activity, negative = less viability, hits mostly cytotoxic. 360,000 tested, 1.6% active;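 further: NT is the 2HG producing partner of a matched IDH1 knockdown line; potency means the concentration at half of the fitted maximal effect; 0% = DMSO-treated cells and -100% = media-only wells without cells; nearly all actives have a fitted effect of over 55% in size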
#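 HT-1080-NT fibrosarcoma cells (2HG-overproducing), 750 cells/well in RPMI with 5% FBS, dosed after 2 h and incubated 48 h at 37C. CellTiter-Glo luminescence normalized to DMSO and no-cell wells; concentration-response curves fitted and classed.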
# IL1B secr inh = qHTS for Inhibitors of Inflammasome Signaling: IL-1-beta AlphaLISA Primary Screen | THP-1 LPS/ATP IL-1B secretion, AlphaLISA, 16 h; stronger effect = lower value | activity change, % at 57.5 µM | 360,000 tested, 4.7% active | AID 743279, 2014; in the data active means activity change below about -50%; inconclusive means mostly about -30% to -49%
#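 THP-1 cells pretreated 1 hr with compounds (up to 57.5 uM final), then stimulated with LPS (250 ng/mL final) plus ATP (1.25 mM final); secreted IL-1B measured by AlphaLISA after 16 hr, decreased signal indicating inhibition.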
# TDP1 cell noCPT = qHTS for Inhibitors of human tyrosyl-DNA phosphodiesterase 1 (TDP1): qHTS in cells in absence of CPT; Potency, µM (highest dose often 46.2 µM), for the others: at the top dose activity change, negative = growth inhibition, hits mostly inhibitors; DT40 Tdp1-/- hTDP1 cells, no CPT, ATP luminescence, 48 h; 420,000 tested, 15% active; further: potency means the concentration at half of the fitted maximal effect; nearly all actives have a fitted effect of over 55% in size
#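 Readout: luminescence from CellTiter-Glo after 30 min in the dark at RT. Cells: DT40 Tdp1-/- with stable hTDP1, 400/well. Exposure: compounds alone, ≥48 hr, 37 °C.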
# TDP1 cell CPT = qHTS for Inhibitors of human tyrosyl-DNA phosphodiesterase 1 (TDP1): qHTS in cells in presence of CPT; chicken DT40 Tdp1-/-;hTDP1 cells + 20 nM CPT, ATP luminescence, 48 h; 420,000 tested, 12% active; Potency, µM (top dose mostly 46.2 µM), for inactives: at the top dose activity change, negative = growth inhibition, actives largely listed as inhibitors; further: potency means the concentration at half of the fitted maximal effect; nearly all actives have a fitted effect of over 55% in size
#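 Chicken DT40 Tdp1-/- cells complemented with human TDP1, 400 cells/well, exposed to compounds plus 20 nM camptothecin for at least 48 h at 37 C; viability read as ATP content by CellTiter-Glo luminescence.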
# HT1080 IDH1KD tx = qHTS for induction of synthetic lethality in tumor cells producing 2HG: qHTS for the HT-1080-IDH1KD cell line. HT-1080 IDH1 knockdown viability, ATP luminescence, 48 h. Potency, µM (doses to about 46.1 µM), inactives show at the highest dose activity, negative = toxicity, usual class: cytotoxic. 360,000 tested, 2% active. AID 686971, 2013;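 further: potency means the concentration at half of the fitted maximal effect; 0% = DMSO wells and -100% = cell-free medium wells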
#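 HT-1080-IDH1KD cells (IDH1 knocked down), 750/well in RPMI with 5% FBS, treated with compound 48 h at 37 degrees C. Viability by CellTiter-Glo luminescence, normalised to DMSO and no-cell wells; concentration-response curves classed.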
# * = called active by the depositor; u = inconclusive; x = not tested or not shown; [ ] = remark or other dose. This is a sample that favours compounds with a hit; in the whole collection about 19% have one here. Unless noted, the call rests on the fitted dose curve; in most records, active means well fitted curve in the direction sought with a large enough effect; inconclusive means small, poorly fitted or top-dose-only effect, or another doubt; inactive means no such curve, though single readings can be large; an effect the other way counts as inactive or inconclusive. Unless noted, on the % scale 0 is the no-effect control and ±100 the full control effect.
SMILES,HT1080NT lethal,IL1B secr inh,TDP1 cell noCPT,TDP1 cell CPT,HT1080 IDH1KD tx
COc1ccc(C(CNC(=O)COc2ccc(-c3ccccc3)cc2)N2CCOCC2)cc1 (configuration not stated),-27%,-61*,u,u,u
Cc1ccc2c(c1)/C(=C/c1ccccc1)C(=O)N2,-26%,-82*,u,-12%,u
Cc1[nH]n(-c2ccccc2)c(=O)c1N=Nc1cccc(C(=O)O)c1,1%,24,-3%,30%,5%
CCc1nnc(NC(=O)CCNC(=O)c2ccco2)s1,-2%,-4,u,0%,3%
COc1ccccc1NC(=O)Cn1c(=O)n(Cc2ccco2)c(=O)c2oc3ccccc3c21,x,x,15µM*,u,x
O=C(Cn1c(=O)oc2cc(S(=O)(=O)N3CCCC3)ccc21)N1CCCC1,-17%,10,-3%,6%,0%
COc1ccc(S(=O)(=O)NC(C)c2ccc3c(c2)OCCO3)cc1 (configuration not stated),5%,2,-10%,-18%,9%
Cc1ccc(S(=O)(=O)N2CCOCC2)cc1C(=O)Nc1nc(-c2ccccn2)cs1,-12%,0,4.1µM*,5.2µM*,-27%
COc1cc(C(=S)N2CCCCC2)ccc1OCC(=O)Nc1ccccc1Cl,u,-70*,23µM*,u,-8%
Cc1ccc(C(=O)NNC(=O)COc2ccc(Cl)cc2C)o1,6%,-54*,u,u,2%
Cn1nc(C(=O)NCC2COc3ccccc3O2)c2ccccc2c1=O (configuration not stated),-4%,6,21µM*,23µM*,0%
COc1cc(C)c(NC(=O)COc2ccc3c(c2)CCC3)cc1OC,0%,8,u,23µM*,2%
CCOC(=O)c1c(C)c(-c2ccccc2)n(CC(=O)Nc2cc(C)ccc2OC)c1C,x,x,18µM*,u,x
CC1CN(S(=O)(=O)c2cc(C(=O)N(C)Cc3cccs3)ccc2Cl)CC(C)O1 (configuration not stated),0%,32,u,u,2%
O=C(c1ccccc1)N1CCN(C(=O)c2ccc([N+](=O)[O-])cc2)CC1,10%,1,-6%,-30%,10%
COc1ccc(NC(=O)C(c2ccncc2)n2c(=O)c(-c3ccco3)nc3ccccc32)cc1 (configuration not stated),-25%,-23,23µM*,u,u
CCOc1ccc(C(Nc2cccnc2)c2cc(Cl)c3cccnc3c2O)cc1 (configuration not stated),-26%,0,15µM*,u,15µM*
O=C1c2ccccc2C(=O)c2c1ccc(C(=O)N1CCCCC1)c2NCCO,5%,-7,u,u,17%
C=CCN(c1ccccc1)S(=O)(=O)c1cccc(C(=O)N2CCN(c3ncccn3)CC2)c1,9%,-2,3.7µM*,6.5µM*,3%
O=C(Nc1ccc(F)cc1F)C1CCN(S(=O)(=O)c2ccc3[nH]c(=O)ccc3c2)CC1,x,x,-19%,-15%,x
COc1ccc(-c2csc(NC(=O)CCNC(=O)c3ccco3)n2)cc1,1%,14,-14%,-11%,-1%
Cc1ccccc1Oc1cc(NC(=O)Cn2cnc([N+](=O)[O-])c2)cc([N+](=O)[O-])c1,-12%,1,u,16µM*,-21%
Cc1ccc(C)c(N2CCN(C(=O)Cn3c(C)c4cnn(-c5ccccc5)c(=O)c4c3C)CC2)c1,x,x,2.9µM*,5.2µM*,x
C=CCS/C(=N\n1cnc2ccccc2c1=O)N1CCCCC1,4%,18,18µM*,26µM*,-3%
COc1cccc(NS(=O)(=O)c2cc(C)ccc2OC)c1,-3%,14,u,u,-8%
SMILES,HT1080NT lethal,IL1B secr inh,TDP1 cell noCPT,TDP1 cell CPT,HT1080 IDH1KD tx
Cc1[nH][nH]c(=O)c1C(c1c(C)[nH][nH]c1=O)c1cn(Cc2ccc(Cl)c(Cl)c2)c2ccccc12,-20%,-98*,2.1µM*,2.1µM*,u
COc1ccc(NC(=O)Cc2csc(COc3cccc(C)c3)n2)cc1OC,x,x,26µM*,18µM*,x
COc1ccc(-c2nc3sc(CCNC(=O)C(=O)Nc4ccc(C)c(F)c4)c(C)n3n2)cc1,x,x,1%,19%,x
Cc1ccc(N2CCN(S(=O)(=O)c3ccc4c(c3)oc(=O)n4C)CC2C)cc1 (configuration not stated),-10%,13,-9%,u,-4%
CCN(CC)S(=O)(=O)c1ccc(C)c(NC(=O)CNc2cccc(S(=O)(=O)N3CCOCC3)c2)c1,5%,u,u,-4%,4%
COc1cc2c(cc1OC)/C(=C/C(=O)c1ccc(OC)c([N+](=O)[O-])c1)NCC2,-22%,u,18µM*,u,u
Cc1cc(NC(=O)CSc2nc3ccccc3[nH]2)no1,16%,7,-29%,-15%,1%
Cc1ccc(C(=O)NC(=S)Nc2cccc3c(C)cc(C)nc23)cc1,-20%,12,21µM*,u,-21%
COC(=O)c1ccc(CN2CCC3(CCC(CNC(=O)c4ccccc4)O3)CC2)cc1 (configuration not stated),x,x,-25%,-1%[9.04 µM],x
O=C(CSc1c2c(nc3ccc(Cl)cc13)CCCC2)NCc1ccccc1Cl,x,x,23µM*,15µM*,x
COc1cc(/C=N/NC(=S)NCc2ccco2)cc(OC)c1OC,3%,0,u,16µM*,0%
COc1cc(NC(=S)N2CCC(C(O)(c3ccccc3)c3ccccc3)CC2)cc(OC)c1,-1%,-25,u,u,0%
CCOC(=O)c1c(C(C)(C)C)oc2ccc(O)cc12,u,8,23µM*,21µM*,u
C/C(=N\NC(=O)c1cccc(Br)c1)c1ccccn1,u,-15,0.92µM*,0.73µM*,u
Cc1onc(-c2c(F)cccc2Cl)c1C(=O)OCC(=O)NC(=O)NCC(C)C,-25%,-19,7.3µM*,-23%,-17%
COc1cc(/C=C\c2ccc(OC)cc2OC)cc(OC)c1,x,x,u,7.5µM*,x

# Screens as filed in PubChem.
